# Source: ChEMBL document CHEMBL3988442, “University of Dundee, Small-Polar-MMV Screening Library” (2021)
# In all, about 48,000 compounds went through this assay and about 13,000 (27%) showed an effect of 50% or more. The list shows a part of the results.
# System: Wolbachia pipientis
# Experiment: Anti-Wolbachia Cell-Based Screen
# Assay type: functional
# Design: scale not given: in the data most compounds retested in dose-response had high values
# Settings: 5 µM
row,SMILES,Percent Effect
1,c1cc(NCc2ccsc2)cc(-c2nnc[nH]2)c1,-4.767%
2,COCCCNC(=O)C(C)(C)N(C)C1CCCC1,11.81%
3,COc1ccc(OCC(=O)NS(=O)(=O)c2cc(F)ccc2F)cc1,18.57%
4,CC1c2ncc(Cn3cccn3)n2CCN1Cc1ccccn1.O=C(O)C(F)(F)F.O=C(O)C(F)(F)F (stereo not given),102.5%
5,CCC(C)CNC(=O)[C@@H]1CCCN1c1nccc(Nc2ccccc2)n1 (stereo not given in full),83.24%
6,FC(F)(F)c1ccc2nc([C@H]3CCN(C4CCC4)C3)[nH]c2c1,0.6058%
7,O=C(c1ccccn1)N1CCC(c2nc(O)cc(-c3ccncc3)n2)C1 (stereo not given),109.3%
8,O=C(O)C(F)(F)F.O=C1COC2(CCN(Cc3ccc(F)cc3)CC2)CN1,10.25%
9,Cn1ccnc1C(=O)NCCS(=O)(=O)c1ccc(C(C)(C)C)cc1,15.11%
10,O=C(C1CC=CC1)N1CCC2(CCC(=O)N2Cc2cccc(F)c2)CC1,-0.5854%
11,Cc1cc(F)cc2c(NCC(C)(C)C(N)=O)c(C#N)cnc12,-8.15%
12,c1ccn(Cc2nnc3n2CCCN(c2cnccn2)C3)c1,100.7%
13,CN(C)C1CCCN(C(=O)NCCC(C)(C)C)C1 (stereo not given),-10.25%
14,OCCN(Cc1ccccc1)Cc1nc(-c2ccc3c(c2)OCO3)no1,99.41%
15,O=C1NCCCCC1Sc1nnc(-c2cccnc2)n1C1CC1 (stereo not given),-7.436%
16,NC(=O)NCCC(=O)N1CCC(c2cc(-c3ccccc3Cl)n[nH]2)CC1,-13.9%
17,Cc1cc(CN(C)CCN(C)c2ccccc2)no1,9.198%
18,O=C(N1CCC(Oc2ccncc2)CC1)C1(c2ccc(F)cc2)CC1,4.458%
19,O=C(NCC1CC1)N1CCN(Cc2ccc3c(c2)OCCO3)CC1,1.258%
20,Cc1ncc(CNCC2CCC(C(N)=O)CC2)n1-c1ccccc1 (stereo not given),-1.319%
21,Cc1occc1C(=O)N1CCn2c(Cn3cncn3)cnc2C1C (stereo not given),120.5%
22,COCCN1CC(Nc2nc(C(C)C)nc3c2cnn3C)CC1=O (stereo not given),0.2406%
23,CC(C)c1ocnc1C(=O)NC1(c2cccc(F)c2)CCOCC1,-15.1%
24,CCN(CC)C(=O)c1nnn(Cc2ccccc2)c1OC,4.418%

row,SMILES,Percent Effect
1,COCc1nc2ncc3c(=O)n(-c4ccccc4OC)ccc3n2n1,126.9%
2,O=C(N[C@]12CC1CN(C(=O)c1ccco1)C2)c1ccoc1 (stereo not given in full),-22.61%
3,COCCCSc1ccc(NCc2scnc2C)cc1,-22.23%
4,CC(=O)c1ccc(C(=O)N2CCC(c3cc(O)nc(C)n3)CC2)s1,-1.622%
5,Cc1cc(-n2cncn2)ccc1C(=O)N(CC(F)(F)F)C(C)C,-3.659%
6,NC(=O)c1c[nH]nc1NC(=O)c1cccc(Cl)c1,101.4%
7,Cn1cc(C(=O)N2CC[C@@H]3[C@@H]2CCN3Cc2ccccc2)cn1.O=C(O)C(F)(F)F,-15.71%
8,Cc1cc(C(=O)N2C[C@@H]3CN(S(C)(=O)=O)CCO[C@@H]3C2)c(C)o1,-7.965%
9,c1cc(-c2nc(CN3CCn4c(nnc4C4CC4)C3)cs2)cs1,-6.477%
10,CNc1ccc(CC2CCCN(C(=O)c3c(C)noc3C)C2)nn1 (stereo not given),118%
11,Cc1ccc(C(=O)N2CC[C@@H]3[C@H]2CCC(=O)N3CC2CC2)o1,4.088%
12,CC1CN(C(=O)NCCCn2cncn2)CCO1 (stereo not given),-6.452%
13,COc1ccc(CN2CC[C@@H]3CN(S(C)(=O)=O)CCO[C@@H]3C2)cc1.O=C(O)C(F)(F)F,4.247%
14,COC(=O)C1CCN(C(=O)Nc2cc(-n3cccc3)ccc2F)CC1,-12.66%
15,CCN1CCOC(CNCc2ccccc2OCc2ccccn2)C1 (stereo not given),9.704%
16,CN1CCCC2(CCN(Cc3cncn3C3CCCCC3)C2)C1=O (stereo not given),-0.6007%
17,CCc1nc(CCNC(=O)Nc2cc(C(N)=O)sc2C)cs1,34.11%
18,Cc1cc(N2CCCN(C(=O)Cc3ccc(O)c(Cl)c3)CC2)ccn1,6.362%
19,CN(Cc1nc(C(C)(C)C)no1)C1CCS(=O)(=O)C1 (stereo not given),-19.08%
20,COCCNC(=O)c1cc(F)ccc1NS(C)(=O)=O,-6.492%
21,Cc1nc(S(=O)(=O)NCCC(=O)NCc2ccsc2)cn1C,-10.44%
22,O=C1CCOC[C@]2(CN(Cc3ccccc3)C[C@H]2c2ccccc2F)N1,94.73%
23,CCOC(=O)CN1CCC2(CC1)CC(NC(=O)c1ccccn1)CO2 (stereo not given),-1.011%
24,Cc1cc(CN2CCN(S(=O)(=O)c3c(C)c(Cl)cc(C)c3Cl)CC2)on1,85.02%

row,SMILES,Percent Effect
1,Cc1cc(C)n(C2CCN(S(C)(=O)=O)CC2)n1,88.3%
2,NCc1cnn(-c2ccccc2C(=O)NCc2ccncc2)c1,-9.699%
3,CC(C)c1nnc(CN2CCCC2Cn2cncn2)o1 (stereo not given),2.76%
4,c1nc(N2CCc3[nH]cnc3C2)c2cc[nH]c2n1,98.13%
5,CCOc1cccc2c1OCC(C(=O)NS(=O)(=O)c1cncc(Br)c1)=C2,125.8%
6,Cc1cc2occ(CC(=O)N3CCC(O)(CN(C)C)C3)c2cc1Cl (stereo not given),-55.74%
7,O=C(NCCN1CCOCC1)c1ccnn1-c1ccc2ccccn12.O=C(O)C(F)(F)F,-0.1496%
8,Cc1nn(CC(=O)N2CCN(Cc3cn(C)nc3C)CC2)cc1Br,147.4%
9,CC(C)(C)c1ccc(-c2n[nH]c3c2CN(CC2CCOC2)CC3)cc1 (stereo not given),5.17%
10,OCc1cc(C2CCCN2c2ncccn2)n[nH]1 (stereo not given),112%
11,Cc1cc(CN2CC3(CCN(C(=O)C4CC4)CC3)CC2C(=O)O)oc1C (stereo not given),-14.13%
12,c1cnn(C2CN(CCCOc3ccc4c(c3)OCO4)C2)c1,-8.072%
13,CC(C)(C)c1ncc(C(=O)NCCNc2ncccn2)s1,108.5%
14,COc1ccccc1C(=O)N1CCN(CCc2scnc2C)CC1,-5.378%
15,CN(CCNC(=O)N1CCCC1)C(=O)OC(C)(C)C,-14.2%
16,Cc1noc(C)c1CNC(C)c1ccc(S(=O)(=O)N(C)C)cc1 (stereo not given),-12.9%
17,COCCO[C@@H]1CCN(C(=O)c2ccc(C)o2)[C@@H]1Cc1cccnc1.O=C(O)C(F)(F)F,18.38%
18,Cc1cccn2c(=O)cc(CN3CCCC3Cn3cccn3)nc12 (stereo not given),11.97%
19,Cn1cc(C(=O)N2CCC(c3cc(CCO)n(C)n3)C2)cn1 (stereo not given),181.5%
20,CCNc1ncc(C(=O)N[C@H](C(N)=O)c2ccccc2)cn1,7.272%
21,COc1ccsc1C(=O)Nc1cc(CN2CCOCC2)ccc1C,-3.737%
22,CC(=O)N1CCCC2(C1)CN(C(=O)C1CCCCC1)CCO2 (stereo not given),-22.57%
